# Assay outcomes (PubChem BioAssay)
# The list is not random: actives were taken first. Their share in the collection is about 4%.
# Jurkat NFkB inh: lowers PMA/ionomycin-induced NF-kB signal in Jurkat cells; AID 435003; inhibition, % at 4 µM; PMA/ionomycin-induced NF-kB luciferase reporter, luminescence; 0.53% of 330,000 active; in the data active means inhibition above about 50%
# Mdm2-MdmX inh: disrupts the human Mdm2-MdmX interaction; inhibition, % at 8 µM; 3% of 330,000 active; SaOS-2 split-luciferase Mdm2/MdmX complementation, luminescence;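 active means inhibition of at least 50% at 8 µM in the primary screen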
# Gli-Sufu block: Gli-Sufu pathway antagonism; AID 588413; 0.74% of 340,000 active; inhibition, % at 5 µM; Sufu-KO-LIGHT fibroblasts, Gli luciferase reporter luminescence;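 active means inhibition above about 55%, limit read from the data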;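 further: 0% = DMSO-treated cells and 100% = wells with medium but no cells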
# Beta cell apopt: blocks beta cell apoptosis; INS-1E cytokine-induced death, ATP luminescence, 48 h; percent of positive-control rescue, neutral wells zero; protection from apoptosis, % (concentration not given with the values); 0.8% of 300,000 active; AID 435005;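 active means Every replicate reaches about 75%, or at least half do and their mean reaches it too, limit read from the data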;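 further: 0% = cytokine-treated negative control wells and 100% = positive control rescue; higher means more ATP so stronger rescue from cytokine killing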
# 697 NFkB inh: inhibitors of the PMA/ionomycin-induced NF-kB reporter in 697 B cells; 697 B-cell NF-kB luciferase reporter, 16 h; 0.33% of 330,000 active; inhibition, % at 4 µM; in the data active means inhibition above about 35%
# Jurkat NFkB conf: inhibitors of the PMA/ionomycin-induced NF-kB reporter in Jurkat cells, retest; shares compounds with Jurkat NFkB inh; Jurkat NF-kB luciferase, 16 h; inhibition, % at 4 µM; 27% of 2,700 active;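 active means inhibition reaching about 45% at 4 µM in either replicate, limit read from the data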;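 further: plate controls were PMA/ionomycin stimulated DMSO wells for no effect and unstimulated DMSO wells for full effect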
# 697 NFkB conf: inhibitors of the PMA/ionomycin-induced NF-kB reporter in 697 B cells, retest | inhibition, % at 4 µM | shares compounds with 697 NFkB inh | AID 449746 | 35% of 2,000 active | 697 B-cell NF-kB luciferase, 16 h; in the data active means inhibition mostly above about 28%, no sharp cut-off; inactive means mostly below about 22%
# Mdm2-MdmX conf: human Mdm2/MdmX binding inhibition, confirmed; shares compounds with Mdm2-MdmX inh; luminescent assay; inhibition, % at 8 µM; 55% of 10,000 active; AID 489028; in the data active means inhibition above about 40%
# Full FLuc ctr: counter-screen for Mdm2/MdmX inhibitors: full-length luciferase; shares compounds with Mdm2-MdmX inh; SaOS-2 full-length luciferase counterscreen, luminescence; inhibition, % at 8 µM; 77% of 6,200 active;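 active means mean inhibition at 8 µM reaching about 37%, which flags the compound as non-specific, limit read from the data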;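 further: p53-null SaOS-2 cells with luciferase driven by a doxycycline-inducible promoter; compound on cells about two nights before reading with doxycycline added after day one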
# Active calls of the source: *; x = no result shown.
SMILES,Jurkat NFkB inh,Mdm2-MdmX inh,Gli-Sufu block,Beta cell apopt,697 NFkB inh,Jurkat NFkB conf,Mdm2-MdmX conf,Full FLuc ctr,others
CC/C=C/CC(=O)N[C@@H](c1ccccc1)[C@@H](O)C(=O)O[C@H]1C[C@@]2(O)[C@@H](OC(=O)c3ccccc3)C3[C@](C)(C(=O)[C@H](OC(C)=O)C(=C1C)C2(C)C)[C@@H](O)C[C@H]1OC[C@@]31OC(C)=O (some centres not stated),65.9*,69.2*,-15.1,x,-14.8,63.0*,67.2*,47.6*,
Cc1ccc(-c2cc(-c3ccc(C)cc3)[n+](-c3ccccc3)c(-c3ccc(C)cc3)c2)cc1,96.8*,92.7*,91.0*,121.6*,-45.0,85.9*,93.5*,12.1,
O=[N+]([O-])c1ccc(N2CCNCC2)cc1NCC1CCCO1 (configuration not stated),0.0,4.4,14.6,-4.5,8.2,x,x,x,
COC(=O)C1=C(C(=O)OC)C2OC1c1cc3ccccc3cc12,x,x,6.7,x,x,x,x,x,
CC(C)c1ccccc1NC1=NCCCS1,4.0,-16.4,-13.7,-8.3,8.3,x,x,x,
COc1cccc(NP(=O)(Oc2ccccc2)Oc2ccccc2)c1,62.3*,58.4*,0.6,7.4,-50.8,15.9,53.1*,36.6*,
COC(=O)C1=C(c2ccc(F)cc2F)C[C@@H]2CC[C@H]1N2C(=O)NCCOc1ccccc1,6.9,7.4,1.9,12.8,5.5,x,x,x,
CC(C)(C)c1cc(C=C(C#N)C#N)cc(C(C)(C)C)c1O,55.5*,96.1*,87.8*,117.1*,-290.4,72.8*,94.4*,11.8,697 NFkB conf=-105.5
CN1CCC(=O)N(CCN=[N+]=[N-])CC1,19.1,4.9,-3.2,-3.5,17.1,x,x,x,
Cn1ncnc2c(=O)n(C)c(=O)nc1-2,55.1*,91.7*,94.1*,125.0*,14.2,98.9*,84.2*,21.1,
CNC(=O)c1cccn(Cc2ccc(C(F)(F)F)cc2)c1=O,5.7,56.3*,41.8,9.8,49.9*,x,26.3,x,697 NFkB conf=61.2*
CC(C)(O)/C=C/C(=O)[C@](C)(O)C1[C@H](O)C[C@@]2(C)C3CC=C4C(C[C@H](O)[C@@H](O)C4(C)C)[C@]3(C)C(=O)C[C@]12C (some centres not stated),62.4*,97.8*,72.4*,52.4,41.4*,14.9,93.7*,7.0,697 NFkB conf=50.2*
COC(=O)C1=C(c2cccc(OC)c2OC)C[C@@H]2CC[C@H]1N2C(=O)N1CCCC1,6.2,-21.0,-11.4,-4.2,12.7,x,x,x,
COP(=O)(/C=C(\Cl)c1ccccc1)/C=C(\Cl)c1ccccc1,-21.0,-0.7,3.0,0.6,4.6,x,x,x,
C[n+]1c(-c2ccccc2)c2cc(N)ccc2c2ccc(N)cc21,66.5*,84.9*,-9.6,97.1*,57.7*,61.9*,70.2*,13.0,697 NFkB conf=54.5*
CCC(C)C(=O)N[C@@H](c1ccccc1)[C@@H](O)C(=O)O[C@H]1C[C@@]2(O)[C@@H](OC(=O)c3ccccc3)C3[C@](C)(C(=O)[C@H](OC(C)=O)C(=C1C)C2(C)C)[C@@H](O)C[C@H]1OC[C@@]31OC(C)=O (some centres not stated),71.7*,62.4*,-9.6,14.9,-6.0,68.0*,66.1*,39.2*,
Cc1ccccc1-n1c(O)c(/C=C2/C(c3ccccc3)=Nc3ccccc32)c(=O)[nH]c1=O,52.9*,56.8*,-22.1,15.4,-92.6,35.0,62.6*,66.3*,
C[C@]12C[C@H](O)[C@@H](O)CC1=CCC1C2CC[C@@]2(C)C1CC[C@@H]2O (some centres not stated),-0.4,13.7,3.1,-1.5,2.2,x,x,x,
Cc1ccc(C(=O)N2CC2C)cc1 (configuration not stated),x,x,9.8,x,x,x,x,x,
OC1/C(=C/c2ccccc2C(F)(F)F)N2CCC1CC2 (configuration not stated),-2.0,22.7,-8.5,-4.6,-3.4,x,x,x,
O=c1c2ccccc2nc(/C=C/c2ccc([N+](=O)[O-])o2)n1-c1ccc(O)cc1,91.1*,75.5*,74.8*,x,-221.4,66.8*,85.3*,22.6,
CC1CC2(C)C(CCC3C2CCC2(C)C(OP(=O)(N4CC4)N4CC4)CCC32)CC1=O (configuration not stated),x,x,17.4,x,x,x,x,x,
Clc1ccc(NC2=NCCCS2)cc1Cl,-4.1,4.6,2.1,-5.8,3.5,x,x,x,
Nc1ccc2ccc3cccc[n+]3c2c1,-5.5,10.0,12.1,23.0,-21.0,x,x,x,
CCCCN=C[C@]12CCC(O)CC1(O)CCC1[C@@H]2CC[C@]2(C)[C@H](C3C=CC(=O)O3)CCC12O (some centres not stated),94.3*,58.8*,0.6,-10.0,-54.1,78.6*,69.8*,49.9*,
SMILES,Jurkat NFkB inh,Mdm2-MdmX inh,Gli-Sufu block,Beta cell apopt,697 NFkB inh,Jurkat NFkB conf,Mdm2-MdmX conf,Full FLuc ctr,others
CN(C)c1ccc(-[n+]2c(-c3ccccc3)cc(-c3ccccc3)cc2-c2ccccc2)cc1,99.4*,89.2*,90.0*,x,-28.2,62.1*,94.7*,23.3,
COc1cc2c(c(OC)c1OC)-c1ccc(O)cc1C(NC(C)=O)CC2 (configuration not stated),x,x,47.3,x,x,x,x,x,
C#CC[N+]1(C)[C@@H]2CC(OC(=O)C(CO)c3ccccc3)C[C@H]1C(O)C2 (some centres not stated),-0.2,-17.0,3.6,2.8,-5.0,x,x,x,
C/C=C(\C)C(=O)OC1C(C)=C2C(C1OC(=O)CCCCC)C(C)(OC(C)=O)CC(OC(=O)CCC)C1(O)C2OC(=O)C1(C)O (configuration not stated),11.6,82.1*,x,107.5*,-262.5,x,64.5*,24.1,697 NFkB conf=-296.1
C=CC1CN2CCC1CC2c1[nH]c2ccccc2c1CCO (configuration not stated),5.0,23.7,5.2,0.9,7.9,x,x,x,
CC(=O)O[C@@]12CO[C@@H]1C[C@@H](O)[C@@]1(C)C(=O)[C@H](O)C3=C(C)[C@@H](OC(=O)[C@H](O)[C@@H](NC(=O)c4ccccc4)c4ccccc4)C[C@@](O)([C@@H](OC(=O)c4ccccc4)C12)C3(C)C (some centres not stated),64.8*,50.9*,-1.9,2.5,-26.8,64.9*,61.0*,48.2*,
c1ccc(CCCN2CCN(CCOC(c3ccccc3)c3ccccc3)CC2)cc1,-10.4,50.2*,9.3,13.6,-30.5,x,34.3,80.3*,
CCCC[n+]1cc(=N)o[n-]1,2.6,-6.7,-1.1,-0.4,-60.7,x,x,x,
O=C1/C(=C/c2ccccc2)C[C@@]2(O)[C@H]3Cc4ccc(O)c5c4[C@@]2(CCN3CC2CC2)C1O5 (some centres not stated),84.5*,100.2*,-16.4,x,54.6*,46.8,100.3*,51.2*,697 NFkB conf=49.5*
